Our source for the growth inhibition values is PubChem BioAssay (NCI).

Where “and” joins values, the source holds several entries; their conditions need not be identical. Equal entries are not always repeated. This is part of a sample that, as a whole, favours compounds with a hit. Of some 79,000 tested, about 15% had one in any assay. Some structures have more than one record in an assay (separate samples or runs), and their calls can disagree. Calls of active or inactive are those of the source. Rule as the data show it: active = growth inhibition above about 70%; inactive = the rest.

The first assay in a line: NCI Yeast Anticancer Drug Screen. Data for the rad50 strain (AID 155).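 Also: 0% = growth of vehicle-only cultures of the same strain.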 The conditions noted are these: S. cerevisiae rad50 strain growth inhibition; at 50.0 µM; stronger effect = higher value. Put shortly: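 Inhibition values express reduced yeast growth in compound-treated cultures relative to vehicle-treated controls.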
Consider `CS(=O)(=O)SCc1ccc([N+](=O)[O-])cc1`, for which the growth inhibition was 97.9% (active).

In the case of `Cc1csc(=S)n1OC(=O)NC1CCCCC1`, the growth inhibition was 92.5% (active).

`CCOc1ccc(NC(=O)C2=C(C)NC(C)=C(C(=O)Nc3ccc(OCC)cc3)C2c2cccc([N+](=O)[O-])c2)cc1`: the growth inhibition was 26.4% (inactive).

On to `CC(C)(C)N=C(NO)c1ccccc1`, for which the growth inhibition was 70.2% (active).

Regarding `CCCCC/C(=C(\C#N)C(=O)OCC)c1ccccc1`, the growth inhibition was -7% (inactive).

On to `O=C(NCCCl)Sc1ccc(Cl)cc1`, for which the growth inhibition was 95.2% (active).

As to `O=C1Nc2ccc(Br)cc2C1=Nc1ccc2c(c1)OCO2`, the growth inhibition was -9.9% (inactive).

`CCC(C)OC(=O)Nc1ccc(C)c(NC(=O)OC(C)CC)c1` (stereo not drawn): the growth inhibition is 54% (inactive).

As for `O=C(O)c1cc2ccc(Cl)cc2c(O)c1C1=CCCCC1`, the growth inhibition is 74.3% (active).

As for `CN(C)Cc1cc(N=Nc2ccc(Cl)cc2)ccc1OC(=O)c1ccccc1`, the growth inhibition is 90.3% (active).

Turning to `CN1CCN(C(=O)/C=C/C(=O)c2ccccc2)CC1`, the growth inhibition is 93.3% (active).

With `CCCC/C=C/C(C)(C(=O)OCC)C(=O)OCC`, the growth inhibition was -6.4% (inactive).

In the case of `Cc1nc(-c2cc3cc([N+](=O)[O-])ccc3oc2=O)cs1`, the growth inhibition was 89.9% (active).

With `Cc1nc2ccccc2nc1NNc1ccccc1`, the growth inhibition is 81.3% (active).

With `CN(C)[C@@H]1C(=O)C(C(N)=O)=C(O)[C@@]2(O)C(=O)C3=C(O)c4c(O)cccc4C[C@H]3C[C@@H]12`, the growth inhibition is 85.1% (active).

On to `COc1ccc(NC(=O)CC2SC(=Nc3ccccc3C)NC2=O)c([N+](=O)[O-])c1` (stereo not drawn), for which the growth inhibition was 56.7% (inactive).

For `COc1cc(O)c2c(c1O)C(=O)c1cc(C)ncc1C2=O`, the growth inhibition is 65.7% (inactive).

As for `CSc1nnc(SC)nn1`, the growth inhibition is 82.2% (active).

As to `COc1cc(/C=C2\CCC/C(=C\c3ccc(O)c(OC)c3)C2=O)ccc1O`, the growth inhibition was 2.8% (inactive) and 9.55% (inactive).

For the compound `CN(C)CCNC(=O)c1cccc2cc([N+](=O)[O-])ccc12`, the growth inhibition is 86.5% (active).

Turning to `CCC(C)(C)c1ccc(Oc2cccc(C(=O)O)c2)cc1`, the growth inhibition is 72.1% (active).

In the case of `CCCCCCSc1ncnc2[nH]ncc12`, the growth inhibition was 79.4% (active).

`CC(=O)Nc1ccc(/C=C/[N+](=O)[O-])cc1`: the growth inhibition was 85% (active).

In the case of `CCOC(=O)c1[nH]n(-c2ccccc2)c(=O)c1C=NC(=S)C(N)=S`, the growth inhibition was 87.5% (active).

`CCCC(O)C1CC(C(C)C)CCC1C` (stereo not drawn): the growth inhibition was 31.4% (inactive).

As to `O=[n+]1c2ccccc2n([O-])c2cc(Br)ccc21`, the growth inhibition was 99.2% (active).

For the compound `CN(C)CCNC(=O)c1cccc2c1Oc1c(cccc1[N+](=O)[O-])O2`, the growth inhibition is 32.6% (inactive).

On to `Nc1ncc(-c2ccc(Br)cc2)s1`, for which the growth inhibition is 89.5% (active).

As to `Cc1cc2cc3cc(C)c(N)cc3nc2cc1N`, the growth inhibition was 81.8% (active).

Take `CC12C(=O)OC(=O)C(c3ccccc31)c1ccccc12`: the growth inhibition is 98.3% (active).

With `c1ccc2c(OCC3CO3)cccc2c1` (stereo not drawn), the growth inhibition is 92.8% (active).

As to `CCOC(=N)c1ccc(O)c(OC)c1`, the growth inhibition is 2% (inactive).

With `Nc1cc(N)c(N=Nc2cccc3c(S(=O)(=O)O)cccc23)cc1N=Nc1cc([N+](=O)[O-])ccc1O`, the growth inhibition is 38.5% (inactive).

Turning to `COC(=O)Oc1cc(Cl)c(Cl)cc1Cl`, the growth inhibition was 30.8% (inactive).

Consider `O=C(O)C1CC(c2ccccc2)=NN1c1ccccc1` (stereo not drawn), for which the growth inhibition is 19.4% (inactive).

Turning to `COc1cc([C@@H]2c3cc4c(cc3[C@@H](Nc3ccc(NC(=O)c5cc([N+](=O)[O-])cn5C)cc3)[C@H]3COC(=O)[C@H]23)OCO4)cc(OC)c1O`, the growth inhibition was 67.5% (inactive) and 75.9% (active).

With `O=C(O)c1ccccc1/C=N/N=C1c2ccccc2-c2ccccc21`, the growth inhibition was 50.8% (inactive).

`O=C1CC(=O)c2ccccc21`: the growth inhibition was 87.4% (active).

Regarding `Nc1ncnc2c1ncn2C1OC(CO)CC1O` (stereo not drawn), the growth inhibition was 87.8% (active) and 6.15% (inactive) and 79.6% (active).

The same assay, now with this note: S. cerevisiae rad50 strain growth inhibition; at 100.0 µM; stronger effect = higher value.
With `CS(=O)(=O)SCc1ccc([N+](=O)[O-])cc1`, the growth inhibition is 97% (active).

Turning to `Cc1csc(=S)n1OC(=O)NC1CCCCC1`, the growth inhibition is 98% (active).

Take `CCOc1ccc(NC(=O)C2=C(C)NC(C)=C(C(=O)Nc3ccc(OCC)cc3)C2c2cccc([N+](=O)[O-])c2)cc1`: the growth inhibition was 79% (active).

Regarding `CC(C)(C)N=C(NO)c1ccccc1`, the growth inhibition was 55% (inactive).

Turning to `CCCCC/C(=C(\C#N)C(=O)OCC)c1ccccc1`, the growth inhibition was -6% (inactive).

With `O=C(NCCCl)Sc1ccc(Cl)cc1`, the growth inhibition was 98% (active).

Consider `O=C1Nc2ccc(Br)cc2C1=Nc1ccc2c(c1)OCO2`, for which the growth inhibition is -10% (inactive).

As to `CCC(C)OC(=O)Nc1ccc(C)c(NC(=O)OC(C)CC)c1` (stereo not drawn), the growth inhibition is 96% (active).

Consider `O=C(O)c1cc2ccc(Cl)cc2c(O)c1C1=CCCCC1`, for which the growth inhibition is 76% (active).

With `CN(C)Cc1cc(N=Nc2ccc(Cl)cc2)ccc1OC(=O)c1ccccc1`, the growth inhibition was 11% (inactive).

As for `CN1CCN(C(=O)/C=C/C(=O)c2ccccc2)CC1`, the growth inhibition was 90% (active).

Regarding `CCCC/C=C/C(C)(C(=O)OCC)C(=O)OCC`, the growth inhibition is 19% (inactive).

As to `Cc1nc(-c2cc3cc([N+](=O)[O-])ccc3oc2=O)cs1`, the growth inhibition was 94% (active).

For `Cc1nc2ccccc2nc1NNc1ccccc1`, the growth inhibition is 60% (inactive).

For the compound `CN(C)[C@@H]1C(=O)C(C(N)=O)=C(O)[C@@]2(O)C(=O)C3=C(O)c4c(O)cccc4C[C@H]3C[C@@H]12`, the growth inhibition is 99% (active).

Take `COc1ccc(NC(=O)CC2SC(=Nc3ccccc3C)NC2=O)c([N+](=O)[O-])c1` (stereo not drawn): the growth inhibition was 98% (active).

As for `COc1cc(O)c2c(c1O)C(=O)c1cc(C)ncc1C2=O`, the growth inhibition was 86% (active).

`CSc1nnc(SC)nn1`: the growth inhibition was 96% (active).

For `COc1cc(/C=C2\CCC/C(=C\c3ccc(O)c(OC)c3)C2=O)ccc1O`, the growth inhibition was 8% (inactive).

Regarding `CN(C)CCNC(=O)c1cccc2cc([N+](=O)[O-])ccc12`, the growth inhibition is 97% (active).

Regarding `CCC(C)(C)c1ccc(Oc2cccc(C(=O)O)c2)cc1`, the growth inhibition was 71% (active).

Consider `CCCCCCSc1ncnc2[nH]ncc12`, for which the growth inhibition is 5% (inactive).

Consider `CC(=O)Nc1ccc(/C=C/[N+](=O)[O-])cc1`, for which the growth inhibition is 98% (active).

As to `CCOC(=O)c1[nH]n(-c2ccccc2)c(=O)c1C=NC(=S)C(N)=S`, the growth inhibition was 97% (active).

As for `CCCC(O)C1CC(C(C)C)CCC1C` (stereo not drawn), the growth inhibition is 64% (inactive).

In the case of `O=[n+]1c2ccccc2n([O-])c2cc(Br)ccc21`, the growth inhibition was 97% (active).

For the compound `CN(C)CCNC(=O)c1cccc2c1Oc1c(cccc1[N+](=O)[O-])O2`, the growth inhibition was 95% (active).

In the case of `Nc1ncc(-c2ccc(Br)cc2)s1`, the growth inhibition was 97% (active).

Turning to `Cc1cc2cc3cc(C)c(N)cc3nc2cc1N`, the growth inhibition was 96% (active).

As for `CC12C(=O)OC(=O)C(c3ccccc31)c1ccccc12`, the growth inhibition is 20% (inactive).

Regarding `c1ccc2c(OCC3CO3)cccc2c1` (stereo not drawn), the growth inhibition was 95% (active).

With `CCOC(=N)c1ccc(O)c(OC)c1`, the growth inhibition is 2% (inactive).

Regarding `Nc1cc(N)c(N=Nc2cccc3c(S(=O)(=O)O)cccc23)cc1N=Nc1cc([N+](=O)[O-])ccc1O`, the growth inhibition is 54% (inactive).

For the compound `COC(=O)Oc1cc(Cl)c(Cl)cc1Cl`, the growth inhibition is 10% (inactive).

Take `O=C(O)C1CC(c2ccccc2)=NN1c1ccccc1` (stereo not drawn): the growth inhibition was 95% (active).

Take `COc1cc([C@@H]2c3cc4c(cc3[C@@H](Nc3ccc(NC(=O)c5cc([N+](=O)[O-])cn5C)cc3)[C@H]3COC(=O)[C@H]23)OCO4)cc(OC)c1O`: the growth inhibition is 92% (active).

`O=C(O)c1ccccc1/C=N/N=C1c2ccccc2-c2ccccc21`: the growth inhibition was 13% (inactive).

For the compound `O=C1CC(=O)c2ccccc21`, the growth inhibition is 46% (inactive).

Regarding `Nc1ncnc2c1ncn2C1OC(CO)CC1O` (stereo not drawn), the growth inhibition is 91% (active).
